# Source: PubChem BioAssay AID1259422 (The Scripps Research Institute Molecular Screening Center, 2018)
# Several values for one entry are separate records, joined by “and”; a condition that tells them apart may be missing. Identical values can stand only once. Out of some 640,000 compounds screened, about 9,300 (1.5%) were called active. The list comes from a sample in which actives are over-represented; it also holds similar structures and randomly drawn compounds. A number with no mark means an inactive call. No stated cut-off is given here; in the data, active means inhibition above about 32%; inactive means the rest.
# Assay: TEAD-YAP interaction inhibition, primary screen, TEAD-YAP interaction inhibitor project, luminescence, HEK-TIYL cells (AID 1259422);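 further: 0% = median of test compound wells and 100% = reference inhibitor wells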
# Settings: TEAD-Gal4/YAP UAS-luciferase luminescence, at 9.12 µM, active compounds read high
row,Structure (SMILES),inhibition
1,CSc1cccc(Nc2nc3ccccc3n3cnnc23)c1,-29.4%
2,COc1ccc(C(=O)CSC2=C(C#N)C(c3cccs3)CC(=O)N2)cc1 (stereo not drawn),-82.2%
3,O=S(=O)(c1ccc2ccccc2c1)N1CCSC1c1ccc2c3c(cccc13)CC2 (stereo not drawn),-6.22%
4,CN1C(C)(C)CC(N(C)S(C)(=O)=O)CC1(C)C,-1.45%
5,Cc1ccc(S(=O)(=O)Nc2ccc3oc(C)c(C(=O)NN)c3c2)cc1,10.1%
6,O=C(/C=C/c1ccc(F)cc1)Nc1ccccc1F,79.4% (active)
7,COc1ccc(C2=N/C(=C\c3cc(OC)c(OC)c(OC)c3)C(=O)O2)c(Cl)c1,-1.56%
8,O=C(Nc1cccc(NC(=O)c2ccc(-c3ccccc3[N+](=O)[O-])o2)c1)c1ccco1,-5.61%
9,COc1ccc(C(=O)Nc2nc3c(ccc4ccccc43)s2)c(OC)c1,-16.5% and -1.48%
10,CC1=C(C(=O)NCc2cccs2)C2(CCCCC2)OC1=O,13.8%
11,CCCCSc1nnc2c(n1)OC(c1cccc(Cl)c1)Nc1ccccc1-2 (stereo not drawn),-39.8%
12,COc1ccc(/C=C2\SC(=O)N(Cc3ccc(C(=O)O)cc3)C2=O)cc1,1.76%
13,C=CCc1ccc(OCCN2CC(C)OC(C)C2)c(OC)c1 (stereo not drawn),-7.73%
14,Cc1nc(N2CCN(c3ccccn3)CC2)c2c(C)c(C(=O)N3CCN(Cc4ccc5c(c4)OCO5)CC3)sc2n1,36.8% (active)
15,CNC(=O)c1ccccc1Nc1nc(Nc2ccc(-n3cnc(-c4ccc(C)nc4)n3)cc2)ncc1Cl,8.52%
16,Cc1ccc(-c2nc(CSCC(=O)N3CCC(C(N)=O)CC3)c(C)o2)cc1,10.6%
17,CC(C)=NOC(=O)CCS(=O)(=O)c1nc(-c2cccs2)cc(C(F)(F)F)n1,-33.7%
18,COc1ccc(C2C3=C(CC(C)(C)CC3=O)N(CCc3ccccc3)C3=C2C(=O)CC(C)(C)C3)cc1,4.3%
19,O=C(NCCc1ccsc1)Nc1ccccc1F,-29.3%
20,COc1cccc(C(=O)NC2(C(F)(F)F)NC(=O)N(c3ccccc3)C2=O)c1 (stereo not drawn),8.83%
21,COC(=O)/C=C(C(=O)OC)/C(C(=O)OC)=C1\Nc2ccccc2NC1=O,8.52%
22,CN1CCN(S(=O)(=O)c2ccc(Sc3ccc(Br)cc3)c(C(=O)O)c2)CC1,-2.07%
23,O=C(NC(=O)c1ccccn1)NC(c1ccccc1)c1ccccc1,-3.05%
24,O=c1cc(-c2ccccc2)[nH]c2nc(Cl)ccc12,50.5% (active)

row,Structure (SMILES),inhibition
1,Cc1nn(C(=O)N(C)c2ccccc2)c(C)c1Br,5%
2,O=C1CN(C(=O)CCl)c2ccccc2N1,14.1%
3,Cc1cccc(NC(=O)c2ccc(F)c(S(=O)(=O)N(C)C3CCCCC3)c2)c1,-12.6%
4,Cc1nc2scc(-c3cccs3)c2c(=O)n1N,4.54%
5,COc1ccc(/C=C2/C(=N)N3C(=NC2=O)SN=C3S(=O)(=O)C(C)C)cc1OC,-1.31%
6,CN1C(N)=NC(=O)/C1=C\c1ccc2c(c1)OCO2,-15%
7,Cc1ccc2[nH]c3c(=O)n(N)cnc3c2c1,-5.24%
8,Nc1c(C(=O)O)cnn1-c1ccccc1,35.4% (active)
9,CCCn1c(=N)c(C(=O)OCC)cc2c(=O)n3cc(C)ccc3nc21,1.52%
10,CCOC1=C/C(=C/c2c(N)n3nc(C(C)C)sc3nc2=O)C=CC1=O,9.9%
11,CNC(=S)N/N=C/c1cccc(/C=N/NC(=S)NC)c1,-8.21%
12,CCN(CC)CCOc1ccc(Nc2cc(Nc3ccccc3C(=O)NC)c(C(F)(F)F)cn2)c(OC)c1,83.4% (active)
13,COc1ccc(N=C2SC(C(=O)NCCc3ccccc3)CC(=O)N2CCc2ccc(OC)c(OC)c2)cc1 (stereo not drawn),7.83%
14,FC(F)(F)c1cccc(CNc2nc(Nc3ccc(N4CCOCC4)cc3)nc3c2ncn3-c2ccsc2)c1,-6.95%
15,Cc1ccc(C2SCC(=O)N2c2ccc(C)cc2)cc1 (stereo not drawn),35.1% (active)
16,CCOC(=O)c1sc2ncn(CC(=O)Nc3cccc(C(F)(F)F)c3)c(=O)c2c1C,0.34%
17,O=C(CSc1nc2ccccc2s1)N1N=CCC1c1ccccc1 (stereo not drawn),51.5% (active)
18,O=C(NCCc1ccccc1)c1cc(Sc2ccccc2Cl)nc2ccccc12,-11.2%
19,O=C(CNC(=O)c1ccco1)N/N=C/c1ccc(O)c(O)c1,3.54%
20,CCOc1cc(Br)c([N+](=O)[O-])cc1OCC,-4.81%
21,Cc1ccc(-c2cc(C(=O)OCC(C)C)c3cccc(C)c3n2)cc1,3.59%
22,CCOC(=O)C1=CN(Cc2ccc(F)cc2)C=C(C(=O)OCC)C1c1cccc(OCc2ccccc2)c1,10.8%
23,COc1ccc([N+](=O)[O-])cc1NC(=O)c1cnc(N2CCN(c3ncccn3)CC2)c2ccccc12,36.3% (active)
24,O=C1NC2(CCN(C(=O)CCn3ncc4ccccc43)CC2)Nc2ccccc21,-11.1%

row,Structure (SMILES),inhibition
1,Cc1ccc(C(=O)NCCNc2ccc([N+](=O)[O-])cc2)cc1,1.76%
2,CCOC(=O)c1cnn(-c2nc3ccccc3s2)c1CNC(C)c1ccco1 (stereo not drawn),-20.8%
3,C=CCOc1ccc(/C=C2\SC(=S)N(CCC(=O)O)C2=O)cc1,50.1% (active)
4,Cc1[nH]c2ccccc2c1C(Nc1nccs1)c1ccccc1O (stereo not drawn),2.06%
5,Cc1cccc(-n2nc3c(c2NC(=O)c2ccc4c(c2)OCO4)CSC3)c1C,3.84%
6,CC(C)CCNC(=O)C1CC(=O)N(C2CCCCC2)C1 (stereo not drawn),1.78%
7,Cc1cccc(N2CCN(C(=O)c3ccc4c(c3)C(=O)N(CCC3=CCCCC3)C4=O)CC2C)c1 (stereo not drawn),-3.98%
8,O=S(=O)(O)CCC[n+]1ccc(/C=C/c2c[nH]c3ccccc23)cc1,3.32%
9,CCOc1ccc(/C=N/NC(=O)c2cc(-c3cccs3)[nH]n2)cc1,-4.12%
10,COc1cc(C2Nc3ccc(C(=O)c4ccccc4)cc3NC3=C2C(=O)CCC3)cc(OC)c1OC (stereo not drawn),59.8% (active)
11,COC(=O)C1=C(C)NC2=C(C(=O)CC(c3ccccc3)C2)C1c1ccc(C)cc1 (stereo not drawn),2.81%
12,COC(=O)C1CCN(C(=O)c2ccc(Cl)c([N+](=O)[O-])c2)CC1,1.51%
13,CC(Nc1nc2c(c(=O)[nH]c(=O)n2C)n1Cc1ccccc1)c1ccccc1 (stereo not drawn),0.86%
14,CCc1ccccc1Nc1cc(C)nc2ncnn12,-7.4%
15,CC(NC(=O)CSCc1ccccc1Cl)c1ccccc1 (stereo not drawn),-4.44%
16,COc1ccc2c(c1OC)C(=O)N(c1ncn[nH]1)C2,3.4%
17,O=C1CCCN1CCCNc1cc(-c2cccs2)ncn1,-13.2%
18,CCOC(=O)N1CCc2c(sc(NC(=O)/C=C/c3cccc([N+](=O)[O-])c3)c2C#N)C1,33.5% (active)
19,COc1cc(OC)c(-n2c(C)cc(/C=C3/C(=N)N4C=CSC4=NC3=O)c2C)cc1Cl,-0.88%
20,O=C(CCSc1nc(-c2ccccc2)cs1)N1CCOCC1,-10.1%
21,COc1ccccc1CN1CCC2(CCC(CNC(=O)C(C)C)O2)CC1 (stereo not drawn),-13.5%
22,CC1CCc2c(sc(NC(=O)c3cc4ccccc4oc3=O)c2C#N)C1 (stereo not drawn),11.2%
23,N#Cc1c(-c2ccc(F)cc2)cc(C2CC2)nc1SCCN1C(=O)c2ccccc2C1=O,7.65%
24,Cc1ccc2nc3[nH]c4ccccc4c3nc2c1,35% (active)

row,Structure (SMILES),inhibition
1,O=C(CN(c1ccc(Cl)cc1Cl)S(=O)(=O)c1ccccc1)Nc1ccc(Cl)c(Cl)c1,-0.39%
2,Cc1cc(/C=C2/SC(=O)N(C)C2=O)c(C)n1-c1ccc(I)cc1,-24.8%
3,O=C(N/N=C\c1ccc([N+](=O)[O-])c(O)c1)c1ccc2c(c1)OCO2,42.6% (active)
4,CCOC(=O)c1cnc2c(Cl)c(Cl)ccc2c1NCCOC(=O)c1cccnc1,0.48%
5,CCOc1ccc(NC(=O)/C(C#N)=C\c2ccc(O)cc2)cc1,-6.14%
6,O=S1(=O)Nc2cccc3cccc1c23,9.46%
7,c1ccc(-n2ncc3c(Oc4cccc5cccnc45)ncnc32)cc1,42.7% (active)
8,CC(=O)N(C1=C(N2CCN(C)CC2)C(=O)c2ccccc2C1=O)c1cc(C)cc(C)c1,53.9% (active)
9,CC(C)OCCCNc1c(-c2ccc(C(C)C)cc2)c(=O)c1=O,42.2% (active)
10,Cc1cccc(Nc2nc(-c3ccc(I)cc3)cs2)c1,-33.1%
11,CC(=O)Oc1cccc(C(=O)Nc2ccc(C)c(C)c2)c1,62.5% (active)
12,Cc1ccc(Nc2nc3nonc3nc2Nc2ccccc2F)cc1,69.4% (active)
13,O=C(NCCOc1ccccc1)c1cnc(N2CCCC2CO)s1 (stereo not drawn),81.8% (active)
14,COc1cccc(C(=O)NC(=S)Nc2cccc(C(=O)O)c2)c1,30.7%
15,Cc1ccc(C)c(C(=O)NCc2nc(-c3ccccc3)no2)c1,9.38%
16,Cc1ccc(/C=N\NC(=O)c2cc(C(C)(C)C)[nH]n2)cc1,45.2% (active)
17,Cc1noc(/C=C/N(C)C)c1S(=O)(=O)N1CCC(C(=O)N2CCCC2)CC1,-1.15%
18,COCc1ccc(-c2ccc(OC3CCN(c4ncnc5nc[nH]c45)CC3)cc2)cc1,-7.79%
19,CCN(CC)c1ccc2cc(-c3nc4ccc(Cl)cc4[nH]3)c(=O)oc2c1,25.2%
20,CS(=O)(=O)c1cccc(S(=O)(=O)N2CCCc3ccccc32)c1,3.88%
21,COc1cc(/C=N/N=C2/NC(=O)CS2)ccc1OC(=O)c1ccccc1C,3.4%
